# Activity calls are given as the source filed them. Unless noted, no rule for the calls is given here.
# How the values were obtained:
# [1] = compounds binding Alexa647 anti-His antibody – biochemical, small-molecule microarray, 635 nm fluorescence, artefact control for SMM control protein annotation, primary screen (AID 1128); details: higher = more signal;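 also: score merges feature fluorescence with signal-to-noise for each printed compound spot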
# [2] = system: Human papillomavirus type 1a E7 protein (residues 1-88); experiment: HPV1a E7 small-molecule binders, primary screen, biochemical, small-molecule microarray, residues 1-88, 635 nm (AID 1129); details: small-molecule microarray binding, fluorescence 635 nm; higher = more signal
# [3] = target: Focal adhesion kinase 1 (Homo sapiens) (UniProt Q05397); experiment: PTK2 protein binding on printed compound slides – biochemical, small-molecule microarray, 635/667 nm fluorescence, BSA, DTT, primary screen (AID 1130); details: 635 nm fluorescence, higher = more signal;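 also: composite of spot emission at 667 nm and signal to noise over triplicate slides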
# Focal adhesion kinase 1 (Homo sapiens), sequence (Q05397 whole entry, looked up): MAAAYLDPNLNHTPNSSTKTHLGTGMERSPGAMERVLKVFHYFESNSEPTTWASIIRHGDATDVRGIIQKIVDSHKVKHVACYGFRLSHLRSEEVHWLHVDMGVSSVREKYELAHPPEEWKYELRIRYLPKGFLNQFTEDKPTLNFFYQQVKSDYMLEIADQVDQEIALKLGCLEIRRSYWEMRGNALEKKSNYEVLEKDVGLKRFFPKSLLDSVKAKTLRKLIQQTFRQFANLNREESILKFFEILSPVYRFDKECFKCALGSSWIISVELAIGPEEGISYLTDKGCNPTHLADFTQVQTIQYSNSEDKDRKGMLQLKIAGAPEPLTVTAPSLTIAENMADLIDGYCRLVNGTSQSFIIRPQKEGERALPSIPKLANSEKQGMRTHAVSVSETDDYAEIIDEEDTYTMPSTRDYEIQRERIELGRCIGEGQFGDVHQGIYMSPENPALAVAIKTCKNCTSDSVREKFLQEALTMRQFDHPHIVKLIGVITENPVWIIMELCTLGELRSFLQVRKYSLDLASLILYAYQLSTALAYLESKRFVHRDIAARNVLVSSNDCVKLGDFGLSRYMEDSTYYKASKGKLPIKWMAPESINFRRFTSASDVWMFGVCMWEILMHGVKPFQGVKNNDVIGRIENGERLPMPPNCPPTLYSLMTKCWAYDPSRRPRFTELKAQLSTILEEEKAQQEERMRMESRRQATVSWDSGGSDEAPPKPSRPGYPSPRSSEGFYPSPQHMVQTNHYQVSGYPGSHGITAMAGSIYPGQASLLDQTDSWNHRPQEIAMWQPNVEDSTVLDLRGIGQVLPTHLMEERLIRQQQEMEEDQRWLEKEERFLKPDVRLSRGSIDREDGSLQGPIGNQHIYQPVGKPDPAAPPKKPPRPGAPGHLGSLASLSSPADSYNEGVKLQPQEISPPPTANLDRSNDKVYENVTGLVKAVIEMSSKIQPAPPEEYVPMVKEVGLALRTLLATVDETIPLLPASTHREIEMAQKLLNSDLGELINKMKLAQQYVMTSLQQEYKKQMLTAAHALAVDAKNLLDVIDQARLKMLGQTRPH
# [4] = system: Fibrinogen (Alexa647-labelled); experiment: Alexa647-fibrinogen binding to printed small molecules – biochemical, small-molecule microarray, 635/667 nm fluorescence, artefact control for SMM control-protein annotation, profiling panel (AID 1131); details: fibrinogen-A647 binding fluorescence, higher = more signal;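 also: z-score merges 667 nm fluorescence with per-spot signal-to-noise over triplicate slides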
# [5] = target: Follistatin (Homo sapiens) (UniProt P19883); experiment: FST protein binding to printed compounds – biochemical, small-molecule microarray, 635/667 nm fluorescence, primary screen (AID 1132); details: 635 nm fluorescence, higher = more signal
# Follistatin (Homo sapiens), sequence (P19883 whole entry, looked up): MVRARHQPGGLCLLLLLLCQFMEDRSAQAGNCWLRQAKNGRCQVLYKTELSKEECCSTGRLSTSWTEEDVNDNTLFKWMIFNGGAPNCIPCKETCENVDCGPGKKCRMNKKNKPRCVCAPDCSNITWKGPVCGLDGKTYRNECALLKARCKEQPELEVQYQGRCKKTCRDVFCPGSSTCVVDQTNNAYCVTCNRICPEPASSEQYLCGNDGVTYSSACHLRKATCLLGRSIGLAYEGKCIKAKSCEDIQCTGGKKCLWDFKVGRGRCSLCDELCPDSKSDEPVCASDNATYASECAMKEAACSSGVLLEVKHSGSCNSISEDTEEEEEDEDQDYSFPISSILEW
# [6] = target: Fibroblast growth factor 2 (Homo sapiens) (UniProt P09038); experiment: basic fibroblast growth factor binding to printed compounds – biochemical, small-molecule microarray, 635/667 nm fluorescence, primary screen (AID 1133); details: FGF2, fluorescence 635/667, higher = more signal
# Fibroblast growth factor 2 (Homo sapiens), sequence (P09038 whole entry, looked up): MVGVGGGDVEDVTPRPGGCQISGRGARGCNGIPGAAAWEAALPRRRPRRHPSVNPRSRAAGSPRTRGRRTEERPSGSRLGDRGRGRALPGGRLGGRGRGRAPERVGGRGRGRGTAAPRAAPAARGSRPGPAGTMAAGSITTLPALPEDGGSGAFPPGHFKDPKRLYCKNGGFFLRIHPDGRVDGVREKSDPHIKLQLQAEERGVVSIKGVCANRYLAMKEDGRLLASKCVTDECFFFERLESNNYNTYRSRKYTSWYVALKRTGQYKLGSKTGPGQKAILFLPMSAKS
# [7] = JC-1 mitochondrial potential readout, lung cancer cells – cell-based, A549, JC-1 fluorescence, basal, 24 h, 100 nL, profiling panel (AID 1138); details: higher = more signal;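 also: A549 lung adenocarcinoma cells under basal conditions with no added stimulus; test concentration not given here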
# Lefty1 = Lefty1 protein binding to printed compounds – biochemical, small-molecule microarray, 635/667 nm fluorescence, primary screen (AID 1139); details: fluorescence 635/667, higher = more signal
# [8] = system: wheat germ agglutinin (Triticum aestivum), Alexa647-labelled; experiment: Alexa647-WGA lectin binding to printed small molecules – biochemical, small-molecule microarray, 635/667 nm fluorescence, artefact control for SMM control-protein annotation, profiling panel (AID 1140); details: WGA-A647 binding, 635 nm fluorescence, higher = more signal;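 also: score merges 667 nm feature emission with signal to noise over triplicate slides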
# [9] = target: Luciferin 4-monooxygenase (Photinus pyralis) (UniProt P08659); experiment: inhibition of purified Photinus pyralis luciferase – biochemical, luminescence, purified enzyme, 2006 set, primary screen (AID 1141); details: purified firefly luciferase, SteadyGlo luminescence, 30 min; higher = more signal, called active from +8 up or from −8 down;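 also: cell-free assay with purified firefly luciferase at 100 ng per well in PBS; test concentration not given here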
# Luciferin 4-monooxygenase (Photinus pyralis), sequence (P08659 whole entry, looked up): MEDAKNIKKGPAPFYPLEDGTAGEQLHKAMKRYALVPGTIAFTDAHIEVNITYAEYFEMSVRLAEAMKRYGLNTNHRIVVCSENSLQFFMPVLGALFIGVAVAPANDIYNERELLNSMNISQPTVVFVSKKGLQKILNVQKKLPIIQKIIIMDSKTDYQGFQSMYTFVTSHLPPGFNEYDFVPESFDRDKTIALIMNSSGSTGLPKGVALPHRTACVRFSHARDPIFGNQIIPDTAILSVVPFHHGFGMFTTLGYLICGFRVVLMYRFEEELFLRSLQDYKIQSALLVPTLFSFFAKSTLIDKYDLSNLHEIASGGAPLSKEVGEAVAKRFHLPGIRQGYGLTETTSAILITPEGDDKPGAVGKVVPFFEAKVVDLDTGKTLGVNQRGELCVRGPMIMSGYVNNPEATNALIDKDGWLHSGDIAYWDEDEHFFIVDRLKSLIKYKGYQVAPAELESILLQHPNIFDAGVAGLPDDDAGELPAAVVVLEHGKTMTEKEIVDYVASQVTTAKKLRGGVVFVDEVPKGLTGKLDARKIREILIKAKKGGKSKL
# [10] = system: Wnt5a (protein binding on small-molecule microarray); experiment: small molecules binding Wnt5a protein – biophysical, small-molecule microarray, 635/667 nm fluorescence, primary screen (AID 1142); details: 635 nm fluorescence, higher = more signal;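 also: fluorescence read at 667 nm with signal to noise per printed feature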
# [11] = ATP-based viability of Huh7 replicon cells – cell-based, CellTiter-Glo luminescence, basal, 48 h, cytotoxicity control for HCV replication inhibitor project, primary screen (AID 1143); details: higher = more signal, called active from +8 up or from −8 down;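 also: Huh7 hepatoma cells carrying a hepatitis C replication reporter with no stimulus; test concentration not given here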
# [12] = Pseudomonas biofilm growth suppression – PAO1 strain, BacTiter-Glo luminescence, LB-PBS, primary screen (AID 1144); details: P. aeruginosa PAO1 biofilm, 12 h, higher = more signal
# [13] = basal CRE-LacZ reporter activity in PC12 – cell-based, unstimulated, primary screen (AID 1145); details: no forskolin, luminescence, 4.5 h, higher = more signal, called active from +8 up or from −8 down
# [14] = forskolin-driven CRE-LacZ activity in PC12 – cell-based, CRE-LacZ reporter, forskolin-stimulated, primary screen (AID 1146); details: luminescence, 4.5 h, higher = more signal, called active from +8 up or from −8 down;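 also: PC12 cells with 6xCRE LacZ reporter stimulated by forskolin 10 µM; beta-galactosidase reporter signal reflecting CREB driven transcription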
# [15] = target: Streptavidin (Streptomyces avidinii) (UniProt P22629); experiment: compounds binding control protein streptavidin – biophysical, small-molecule microarray, 635/667 nm fluorescence, artefact control for SMM compound annotation, primary screen (AID 1147); details: higher = more signal;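 also: signal reflects streptavidin binding to arrayed compounds as a control protein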
# Streptavidin (Streptomyces avidinii), sequence (P22629 whole entry, looked up): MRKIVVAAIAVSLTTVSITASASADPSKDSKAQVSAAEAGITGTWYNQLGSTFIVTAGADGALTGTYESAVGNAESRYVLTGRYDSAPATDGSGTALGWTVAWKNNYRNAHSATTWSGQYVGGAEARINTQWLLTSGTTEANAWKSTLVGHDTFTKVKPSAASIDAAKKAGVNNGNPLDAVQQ
# [16] = probe aInhba binding on compound microarray – biochemical, small-molecule microarray, 635/667 nm fluorescence, primary screen (AID 1148); details: higher = more signal;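 also: score merges 667nm spot fluorescence with signal-to-noise for antibody binding to printed compounds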
# Torsin-1A (Homo sapiens) [17] = target: Torsin-1A (Homo sapiens) (UniProt O14656); experiment: TOR1A wild-type binding on microarray – cell lysate, small-molecule microarray, lysate, 635/667 nm, primary screen (AID 1149); details: COS7 hTOR1A-WT lysate, 635 nm fluorescence, higher = more signal
# Torsin-1A (Homo sapiens), sequence (O14656 whole entry, looked up): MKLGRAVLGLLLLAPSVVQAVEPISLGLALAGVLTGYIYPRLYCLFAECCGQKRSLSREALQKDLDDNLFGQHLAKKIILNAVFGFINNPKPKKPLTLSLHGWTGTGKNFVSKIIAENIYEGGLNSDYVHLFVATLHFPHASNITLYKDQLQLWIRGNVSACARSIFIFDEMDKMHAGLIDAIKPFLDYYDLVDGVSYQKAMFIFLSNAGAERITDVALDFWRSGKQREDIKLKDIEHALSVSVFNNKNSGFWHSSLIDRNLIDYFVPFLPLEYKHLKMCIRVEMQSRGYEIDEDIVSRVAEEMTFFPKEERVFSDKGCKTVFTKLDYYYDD
# Torsin-1A (Homo sapiens) [18] = target: Torsin-1A (Homo sapiens) (UniProt O14656); experiment: torsin A mutant lysate binding on microarrays – cell lysate, small-molecule microarray, COS7 lysate, 635/667 nm fluorescence, primary screen (AID 1150); details: COS7 hTOR1A mutant lysate, 635 nm fluorescence, higher = more signal;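 also: score pools 667 nm emission and signal to noise measuring lysate protein binding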
# [19] = system: Sonic hedgehog protein (Shh); experiment: Sonic hedgehog microarray binding compounds – biochemical, small-molecule microarray, 635/667 nm fluorescence, primary screen (AID 1151); details: 635 nm fluorescence, higher = more signal;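 also: Shh protein binding to compounds spotted on small-molecule microarray slides; score combines spot fluorescence intensity with signal-to-noise across triplicate slides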
SMILES,composite z-score [1],composite z-score [2],composite z-score [3],composite z-score [4],composite z-score [5],composite z-score [6],z-score [7],composite z-score (Lefty1),composite z-score [8],z-score [9],composite z-score [10],z-score [11],z-score [12],z-score [13],z-score [14],composite z-score [15],composite z-score [16],composite z-score (Torsin-1A (Homo sapiens) [17]),composite z-score (Torsin-1A (Homo sapiens) [18]),composite z-score [19]
CN1C(=O)[C@@]2(CCC(=O)OC(C)(C)C)N=C(c3ccc(OCCCO)cc3)O[C@H]2c2ccccc21,1.87,1.17,0.102,0.411,1.36,0.611,1.33,0.369,0.761,-2.62 (inactive),0.0942,-4.68 (inactive),-1.73 (inactive),0.652 (inactive),-1.92 (inactive),-0.235,0.0649,-0.132,0.43,1.5
CCCCCN1CC=CC23O[C@@H]4C=CCOC(=O)[C@@H]4[C@H]2C(=O)N(C(CO)C(C)C)[C@@H]3C1=O (stereo not given in full),0.373,-1.02,-0.565,-0.217,0.142,-0.533,-0.348,0.0028,-0.521,0.281 (inactive),-0.389,-0.524 (inactive),0.921 (inactive),-0.757 (inactive),0.371 (inactive),-0.263,0.0013,-1.34,-1.38,0.298
CC(C)NC(=O)[C@@]1(C)c2ccccc2C(=O)N(Cc2cc(F)cc(C(F)(F)F)c2)[C@H]1c1ccc(CO)cc1,0.886,0.982,0.0792,0.335,0.677,1.67,-0.483,0.0338,0.512,0.433 (inactive),0.646,-0.527 (inactive),-0.699 (inactive),0.648 (inactive),-0.237 (inactive),0.0926,0.2,0.411,0.916,0.903
C[C@H]1Cc2c(-c3ccccc3)nc3c(c2CO1)CN(CCOc1ccccc1)CC3,1.08,0.576,0.269,0.728,1.09,1.08,3.24,1.11,0.253,-1.41 (inactive),0.379,-0.239 (inactive),-0.888 (inactive),2.92 (inactive),-1.46 (inactive),0.277,-0.0313,0.132,0.565,1.17
